Consider 69 sequences from PubChem BioAssay AID1508600 (Functional Genomics Laboratory (NCATS/FGL), 2020).

The whole screen tested about 53,000 sequences, of which about 3,700 (7%) were called active. Shown is part of a subset that was picked to be rich in actives. Unmarked numbers belong to inactive results.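 Rule for the calls: active = gene knockdowns whose robust z-score for IL-1 alpha signal is at least 2 or at most -2, so actives lie on both sides; inactive = the rest.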

This assay in a line: Components of the Cytosolic LPS Sensing Pathway: Gene Identification via Genome-wide siRNA Screen. The settings on record: RAW264.7 macrophages, IL-1a HTRF, actives lie on both sides, screened at 100 nM (by protocol), cells primed 5 h with Pam3CSK4 first. The source says: Non-canonical inflammasome activation by cytosolic LPS is a critical component of the host response to Gram-negative bacterial infection, however we lack a comprehensive understanding of the cellular processes that control this pathway. Here we describe a genome-wide siRNA screen to identify genes regulating the mouse macrophage IL-1 alpha response to cytosolic LPS.
RAW264.7 cells were maintained in complete DMEM media, comprising DMEM with 4.5 g/L glucose, 10% FBS (Gemini Bio-Products, West Sacramento, CA), 2 mM Glutamine (Lonza) and 20 mM HEPES (Lonza), hereafter complete DMEM.
The RNAi screen was conducted in 384-well format using the Ambion Silencer Mouse Genome siRNA Library (#4391425), which consists of three unique, nonoverlapping, nonpooled siRNAs for each of 17,000 gene targets. siRNA reagents ([…]) were stamped into 384-well white flat-bottom microplates (Corning, 3570) using a Velocity11 VPrep liquid handling system (Agilent) integrated into a BioCel robotic platform (Agilent) in columns 1-22, leaving columns 23-24 empty for negative (Ambion, Negative control #1) and positive (mouse Casp4) controls, respectively. The median value of each plate's negative control column was used to normalize sample wells, and the positive control was used to assess transfection efficiency and assay performance.
Lipofectamine RNAiMAX Transfection Reagent ([…]; Invitrogen) was added in […] serum-free, antibiotic-free media to plate wells using a Thermo Scientific Matrix WellMate and Microplate Stacker. Plates were incubated for 45 min at room temperature to allow for the sufficient formation of siRNA-lipid complexes. Cells were seeded at a density of 1x10^4 cells per well in 20 microL media containing 20% (vol/vol) FBS without antibiotics. The final concentration of siRNA in each well was 100 nM. Cells were cultured for 48h at 37 degrees C in 5% CO2 before addition of […] of TLR ligand Pam3CSK4 for 5 hours. The medium was then removed, replaced with […] growth media and cell were transfected with […] of LipidA and TransIT-TKO (Mirus) for 24 hour. At the end of the LipidA treatment, […] of supernatant was transferred to a 384 Greiner Bio-one non-binding low volume plate and […] of IL-1a HTRF reagent (Cisbio, 62MIL1APEH) was added and incubated at room temperature overnight. The plates were read on an EnVision plate reader (PerkinElmer). Cell viability was measured by adding 20ul Cell Titer Glo to the original plate and running a luminescence read on the EnVision. The quantified IL-1a signal for each siRNA gene-targeted well was divided by the median of the negative control wells and multiplied by 100 to achieve a negative control normalized value for each well/siRNA. This normalized value was then used to generate a robust z-score by first taking the log of each value and then by subtracting the median and dividing by the […].
A general note: Time-resolved FRET reads energy transfer from a long-lived donor to a nearby acceptor.
Turning to GGUCGUCUGAUUUUUGAUATT against Atp1a1, the z-score was 0.391.

For CCAUAGCUCUGGAAUGGUGTT against Kcnt1, the z-score is -2.59 (active). For the sequence GCUGAGAGUAUCCUUAUUCTT against Fhdc1, the z-score was 0.374. Turning to GGUCUAGAGCAAUUCCAUATT against Olfr656, the z-score is 1.51.

On to GCACUAAGCUUUAUUCAUCTT against Mast2, for which the z-score is -0.0104.

Turning to CGACAUGUAAAACUAUUGUTT against Cd300e, the z-score is 0.864. Consider CCAAAUGAGGCUACCACAATT against Socs7, for which the z-score was -0.0785.

As for GAGCCACUUUCUCAAGUGUTT against Pou3f1, the z-score is 3.02 (active).

Regarding GGAGAAUAAUAAGCUGGAATT against Hap1, the z-score is 0.12. For GGACUAUUUCCUUUGUGGGTT against Olfr31 the value was -1.59; for GGCUCUGAAUUAACUCCAGTT against Srpk3, -0.654. For the sequence GGAAAACCCAGGUCAGAAUTT against Serpina9, the z-score is -1.07. The value for GGCUUUUCUAGUUCCUCAATT against Pdzd7 was -2.01 (active); that for GCUGCUGGAAACUAGACUGTT against Cyp2b13 was -1.71. As to GGUCCAUACAAGUGUUUGATT against Camk2b, the z-score was -0.15. For the sequence GGUGUGUGCAGGACUAAAUTT against Cacng3, the z-score is 0.955.

GGCUCUAAUGUAAUGAAUCTT against Fgf10: the z-score is 0.259. As for GGAAGCUGAUGGCUAUGACTT against Arc, the z-score is -0.943.

On to GGCAACAUGACAAUUGUGGTT against Olfr1215, for which the z-score is -0.00863. The value for GGCACGUGAUAAAGGGUUCTT against Pcdha7 was 2.56 (active); that for GGAAGUCCAUCUCUUUUGCTT against Olfr56 was 0.213. Turning to GCAAGUGCGGAAGAAAGGATT against Afap1l2, the z-score is 0.0285. For the sequence GGCUUUUAAGUUCUUCCAGTT against Ptbp3, the z-score was 2.44 (active). The value for GGAAAUCACCAACUUGGCCTT against Pou3f3 was -0.0208. On to CCAUGUAAGAUGUUAAGUATT against Abcb1a, for which the z-score was -0.265. Take GGAUGGAGUUCACAUUUUCTT against Utp11: the z-score was 0.816. For GGAAAUCAGAAUUCCAAAATT against Cntn6 the value was 1.56; for GCCGGAUAACAUCAGACACTT against Rmnd1, -0.146; for GCGGGAACCAUUUUUGUGATT against Cdh11, -1.18. Take GCAAAGUUGGUGACGUGAUTT against Pole2: the z-score was -2.15 (active).

Take CGUGCCACUUUUACCGUCCTT against Zdhhc8: the z-score was -2.43 (active).

Take GGAUCUUUCCUGAUUUAUATT against Ggt5: the z-score was 0.989. Regarding GGAGGAGAAAACAGGAAUUTT against H2-Eb1, the z-score is -0.03.

GCUCGAUCAUGGGCCUAUATT against Crls1: the z-score is -0.189. On to GGACCGCUACUAUUCAGGATT against Myh10, for which the z-score is 0.93. Consider GCAGAUACUGAGAUGCUAUTT against Dkk4, for which the z-score was 2.24 (active).

For the sequence GGCACAGAGAACAAUACUUTT against Npy5r, the z-score is -0.128. Turning to CCUAUCAUGUUAAAAACAGTT against Grem2, the z-score was -1.13. On to “CCCUCUGGAUGGAUCUUCATT against Fbp2”, for which the z-score was -1.3.

Turning to GGACUCAACUGCACUGUUGTT against Izumo4, the z-score is -2.37 (active). For GGAUGAAAGUCCUGGACAGTT against Gli3, the z-score was 5.97 (active). The value for GGGAAAGGAUUUUUACAUUTT against Ctdsp1 was 1.83; that for GGUGCAUUUAUGUAUUUCCTT against Olfr916 was -1.76. On to GGAAAAGGUGACCUGUCUCTT against Slc44a1, for which the z-score was -1.77. The value for GGUAGACAGAGAAGAUAAATT against Slc35f5 was -2.01 (active); that for GCCCAAACUCAAGCAAGUCTT against Trpm3 was 2.37 (active); that for GCCGCUACCUAUGAUGUCCTT against Kcne4 was 0.385.

For GCGCUUCCAAUAACAAAAATT against 1700123L14Rik, the z-score was -2.19 (active). Consider GGCCAUACGGACCAUGUAUTT against Slc25a19, for which the z-score was -1.25. Turning to CCUCACUGGUACAAUCCCATT against Tsg101, the z-score is -0.906. With GACAAGUUCUCAAGUAUCCTT against 1110006O24Rik, the z-score was -2.02 (active). The value for CCCUAAGACGAAGGAAAUGTT against Pdrg1 was -0.844. For the sequence GGGAGGACAGUCAUUGGUUTT against Phldb1, the z-score was -1.84. The value for GGACAAGAGGAGCUUUUGCTT against Id3 was -0.446; that for GCUACUCGCGUUUAAUUUUTT against Slc9a9 was -0.238. For the sequence GGAAUUUCAUGGCAAGGGUTT against Fmc1, the z-score is 0.652. The value for GGAAUUAUAAAAGACCACGTT against Kctd12b was 2.39 (active).

For the sequence GGGCUGUGAUCAAACAUGGTT against Ano9, the z-score was -1.38. On to GCAUGACAGGAAACUCUCUTT against Olfr1308, for which the z-score is -0.825. CCAGUGGUAUGAGGUUGAATT against Cpne3: the z-score is 0.238.

Regarding GGCAGUGUGUUAGAUUCUUTT against Cts3, the z-score is 2.35 (active). Regarding GGCCGAAAGAUAAAAACAGTT against Rad51d, the z-score is 0.173. With GGAAAUAGAUCCUUUUUGATT against 2510039O18Rik, the z-score was 0.861.

As to GCUGAGGCAUAAAAACGAGTT against Atad3a, the z-score is -0.643. For GCCAACAAGCAUUCCAUUGTT against Mrap, the z-score was -0.991.

As to GGAAGUCAUUAUGUGAUCCTT against Nfyb, the z-score is -0.404. Regarding GGAAGGUGAUGAAUCAGCCTT against Wwtr1, the z-score was -2.74 (active).

Take GGAAGCCAUUAUACAUGACTT against Uvrag: the z-score is -0.261. As for GGAAAAUUGGCCAAAAUAATT against Pdcl, the z-score was -0.0308.
